High-throughput results (PubChem BioAssay)
Compounds with a hit are over-represented: about 12% of the library has one in this group of screens.
SARS PLP yeast – inhibitors of SARS-CoV papain-like protease in yeast. S. cerevisiae expressing SARS-CoV PLpro, growth rescue. Potency, µM (highest dose often 32.9 µM), usual class: activators. hit rate 0.19% among 330,000. AID 485353; also: nearly all actives have a fitted effect of over 55% in size
Shiga inhibitor – inhibitors of Shiga toxin in Vero cells; Vero cells, Shiga toxin protein synthesis inhibition reporter; inhibition, % at 38.7 µM; hit rate 9.2% among 290,000; AID 2315; in the data active = inhibition mostly above about 28%, no sharp cut-off; inactive = mostly below about 43%
NS1 function inh – influenza NS1 inhibition; hit rate 0.4% among 270,000; Potency, µM (titrated, usually from 46.1 µM); also: actives are rising curves; nearly all actives have a fitted effect of over 50% in size
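In this qHTS, NS1 from influenza A is expressed in budding yeast, where it slows growth. Cells are switched from glucose to 2% galactose medium (pH 6.0, -URA), treated with compound, and growth recovery is read at OD600.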
Cycloheximide cs – counter-screen for Shiga toxin inhibitors: cycloheximide protein synthesis inhibition; cell reporter, cycloheximide protein synthesis inhibition counterscreen; max response, %; hit rate 12% among 300,000; AID 2314; in the data active = max response mostly above about 13%, no sharp cut-off; inactive = mostly below about 14%; also: read at 38.3 µM for the half of the compounds with a filed dose
Of the large screens only hits and unclear results are named; the others gave an inactive call. Unless noted, calls follow the shape of the full dose curve.

COc1ccc2nc(NC(=O)CSc3nc(C)cc(=O)[nH]3)sc2c1	Cycloheximide cs 27.0
COc1cc(/C=C(\C#N)c2nc3ccccc3o2)ccc1O	Cycloheximide cs 24
CC(=O)Nc1ccc(SCC(=O)c2cc(C)ccc2C)cc1	none
O=C(c1ccco1)N1CCN(c2ccc(F)cc2)CC1	Shiga inhibitor 100.2
CCOC(=O)CSC1=NC(=O)/C(=C\c2ccc(OC(C)=O)cc2)S1	Shiga inhibitor 120, Cycloheximide cs 28
Cc1ccc(C(=O)CC(=O)COc2ccc(Cl)cc2C)cc1	SARS PLP yeast inconclusive
Cc1ccc(-c2nc(CNC(=O)c3ccco3)cs2)cc1	Shiga inhibitor 85
NC(=O)CSc1nnc(-c2ccc([N+](=O)[O-])cc2)o1	Cycloheximide cs 19
N#Cc1ccc(OCC(=O)N2CCN(c3ccc(C(F)(F)F)cn3)CC2)cc1	none (no result: Shiga inhibitor, NS1 function inh, Cycloheximide cs)
Cc1ccnc(NC(=O)c2cc3c(=O)oc4ccc(C)cc4c3s2)c1	none
CN(C)CCCN1C(=O)c2oc3ccc(Cl)cc3c(=O)c2C1c1cccnc1 (centres undefined)	none
C/C(=N\NC(=S)NCc1ccccc1)c1ccc(Br)cc1	none (no result: NS1 function inh)
OC[C@H](CCc1c[nH]c2ccccc12)c1c[nH]c2ccccc12	none (no result: SARS PLP yeast, Shiga inhibitor, Cycloheximide cs)
Cc1c(NC2=CC(=O)CC(C)(C)C2)c(=O)n(-c2ccccc2)n1C	none (no result: NS1 function inh)
Cc1csc(NC(=O)c2nn(C)c(C)c2[N+](=O)[O-])n1	Shiga inhibitor 52, Cycloheximide cs 25
CCc1c(C)nc2cc(-c3cccc(Br)c3)[nH]n2c1=O	Shiga inhibitor 79.9, NS1 function inh inconclusive, Cycloheximide cs 38.2
O=C(Nc1ccc(F)cc1)N1CCN(c2nc3ccccc3s2)CC1	none
O=[N+]([O-])c1cc(/C=N/N2CCN(c3ccccc3)CC2)ccc1Cl	none
O=C(CCN1C(=O)C2C3CC(C(Br)C3Br)C2C1=O)OCC(=O)c1cccc([N+](=O)[O-])c1 (centres undefined)	none
O=C(/C=C/c1ccc([N+](=O)[O-])cc1)Nc1cccc(C(=O)Nc2ccccc2C(=O)O)c1	none
CCNCc1ccc(OCc2ccccc2F)c(OC)c1	none
CNS(=O)(=O)c1ccc(NCC2COc3ccccc3O2)c([N+](=O)[O-])c1 (centres undefined)	Cycloheximide cs 16
O=C(Nc1sc2c(c1C(=O)O)CCC2)c1ccco1	none
COC(=O)C1=C(C)N(Cc2ccccc2)C(=NCCCCO)N[C@H]1CCc1ccccc1	none
CCOC(=O)c1csc(NC(=O)c2ccc(OC)c(OC)c2)n1	none
Cc1ccc(C(=O)NCCc2ccc(F)cc2)s1	Shiga inhibitor 57.8, Cycloheximide cs 59.4 (no result: NS1 function inh)
CC(C)CC(=O)NC(=S)Nc1ccc(Cl)cn1	Shiga inhibitor 119, Cycloheximide cs 34
O=C(N/N=C/c1cccnc1)c1ccc(NC(=O)c2ccc(Cl)cc2)cc1	none
Cc1ccc(S(=O)(=O)c2c(C)nn(C(C)(C)C)c2OC(=O)CC(C)C)cc1	none
O=C(NC1CCCCC1)C(c1ccc(F)cc1)N(CCCN1CCOCC1)C(=O)c1ccc(CN2CCOCC2)o1 (centres undefined)	none
CC1(C)COC(/C=C/c2cccc([N+](=O)[O-])c2)=N1	Shiga inhibitor 65, Cycloheximide cs 34
COC(=O)c1sccc1NC(=O)c1cc(-c2ccc(C)cc2C)nc2ccccc12	none
CCCCNC(=O)CCC(=O)Nc1ccc2nc(N3CCC(C)CC3)cc(C)c2c1	Shiga inhibitor 54.7, Cycloheximide cs 29.9 (no result: NS1 function inh)
COc1ccccc1NC(=O)Nc1ccc2c(c1)nnn2C	Shiga inhibitor 50, Cycloheximide cs 57
O=C(Oc1ccccc1C(=O)Nc1ccccc1)c1ccccc1Br	Shiga inhibitor 33.1, Cycloheximide cs 32.1
Cc1ccc(N2C(=O)c3ccccc3C2Nc2ccccc2F)nc1 (centres undefined)	Shiga inhibitor 55, Cycloheximide cs 32
CC1CCc2c(sc3ncn(CCO)c(=O)c23)C1 (centres undefined)	Shiga inhibitor 63.7, Cycloheximide cs 37.9
CCC(CC)C(=O)Nc1ccc(Nc2ccccc2)cc1	Cycloheximide cs 19
C=CCn1c(C)cc(-c2csc(NC(=O)CCc3nc4ccccc4c(=O)[nH]3)n2)c1C	none (no result: Shiga inhibitor, NS1 function inh, Cycloheximide cs)
O=C(CN(Cc1ccccc1)C(=O)CCC(=O)Nc1nccs1)NCc1ccco1	none
O=C(N/N=C/c1cn(-c2ccccc2)nc1-c1ccccc1)c1ccco1	Shiga inhibitor 42, Cycloheximide cs 21
CCN1C(=O)N/C(=C/c2cc(C)n(Cc3ccccc3)c2C)C1=O	Shiga inhibitor 37, Cycloheximide cs 27
O=C(CCN1C(=O)c2ccccc2C1=O)N1CCN(C2c3ccccc3-c3ccccc32)CC1	none
Cc1ccc(NC(=O)C2CCN(S(=O)(=O)c3ccc4c(c3)NC(=O)C(C)S4)CC2)cc1Cl (centres undefined)	none
CCN(CC)CCCn1c2c(c(SCC(=O)Nc3nc4ccccc4s3)nc1=O)CCC2	none (no result: Shiga inhibitor, NS1 function inh, Cycloheximide cs)
N/C(=N\N=C\c1cccc(O)c1)c1nonc1N	Shiga inhibitor 59, Cycloheximide cs 31 (no result: NS1 function inh)
Cc1ccccc1-c1nc2sc3c(c2c(=O)n1N)CCCC3	Shiga inhibitor 74.7, Cycloheximide cs 42.8
Cc1cc(C)c2c(CN3CCCCC3)cc(=O)oc2c1	Cycloheximide cs 11
CCc1nnc(SCC(=O)N2CCCc3ccccc32)nc1CC	none
COc1ccc(NC(=O)c2oc3ccc(S(=O)(=O)N4CCC5(CC4)OCCO5)cc3c2C)cc1	NS1 function inh 11µM
O=C(NCc1ccco1)C(c1cccs1)N(Cc1ccccc1)C(=O)Cn1nnc2ccccc21 (centres undefined)	Shiga inhibitor 48.9, Cycloheximide cs 30.0
CCN(CC(=O)Nc1ccccc1OC)Cc1csc(CC(=O)Nc2ccc(C)cc2)n1	none (no result: Shiga inhibitor, NS1 function inh, Cycloheximide cs)
O=C(Cc1ccccc1)NCC1CCCO1 (centres undefined)	none
O=C(Nc1nc2ccccc2s1)c1cc(-c2ccco2)nc2ccccc12	Shiga inhibitor 60, Cycloheximide cs 50
CC1(C)CNC(=O)c2sc(N3CCCCC3)nc2C1	Cycloheximide cs 23
Cc1cccc(NC(=O)COc2coc(CN3CCc4ccccc4C3)cc2=O)c1	none (no result: Shiga inhibitor, NS1 function inh, Cycloheximide cs)
N#C/C(=C\c1ccc(-c2ccccc2)o1)C(=O)Nn1cnnc1	none
CCOC(=O)c1c(O)cc(OC)cc1CCc1ccccc1	none (no result: Shiga inhibitor, NS1 function inh, Cycloheximide cs)
CCS(=O)(=O)N1CCC(c2nc(-c3ccc(C)cc3)no2)CC1	Shiga inhibitor 74, Cycloheximide cs 55
O=C(N/N=C/c1ccccc1OC(F)F)C1=COCCO1	Shiga inhibitor 64, Cycloheximide cs 27 (no result: NS1 function inh)
CCCCNS(=O)(=O)c1ccc2nc(-c3cccs3)cc(C(=O)NCC(OC)OC)c2c1	none
Fc1ccc(-c2nnc(Cc3ccc(Cl)cc3)o2)cc1	Shiga inhibitor 59, Cycloheximide cs 36
O=C(Cn1ccsc1=NC(=O)C(F)(F)F)c1ccccc1	Cycloheximide cs 30
CCCc1ccc(OC(=O)c2ccc(O)cc2Cl)cc1	Shiga inhibitor 96, Cycloheximide cs 40 (no result: NS1 function inh)
Cc1csc(NC(=O)c2ccccc2C(=O)O)n1	none
O=C(O)c1ccc(-c2sc(Nc3ccccc3)n[n+]2-c2ccccc2)cc1	Cycloheximide cs 20
Cc1ccc(CSc2ncnc3c2cnn3-c2ccc(C)cc2)cc1	Cycloheximide cs 15
